Screen size: about 350,000 compounds; about 31,000 (8.9%) were called active. Another 15% or so got no clear call; they are omitted. Many of the other results were omitted from the sample, so actives are more common in it than they were. Unmarked numbers belong to inactive results. Calls follow the shape of the dose curve; as a rule, active = well fitted inhibition curve with a large enough effect; inconclusive = small, poorly fitted or top-dose-only effect; inactive = no such curve, though single readings can be large or run the other way.
% is scaled to controls: 0 for no effect and ±100 for the full control effect; potency is read from the fitted curve at half-maximal effect.

Sequence of Histone-lysine N-methyltransferase EHMT2 (Homo sapiens) (Q96KQ7 913-1193 limits assumed): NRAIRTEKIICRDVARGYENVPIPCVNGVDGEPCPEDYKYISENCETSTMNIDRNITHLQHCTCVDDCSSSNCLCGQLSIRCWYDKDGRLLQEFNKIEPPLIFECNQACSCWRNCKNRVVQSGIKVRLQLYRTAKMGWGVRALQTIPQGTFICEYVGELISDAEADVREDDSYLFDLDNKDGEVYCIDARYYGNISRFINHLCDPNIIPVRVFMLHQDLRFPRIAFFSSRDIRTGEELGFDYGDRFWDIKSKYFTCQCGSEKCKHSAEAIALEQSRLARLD

This test concerns the target Histone-lysine N-methyltransferase EHMT2 (Homo sapiens) (UniProt Q96KQ7). In words: qHTS Assay for Inhibitors of Histone Lysine Methyltransferase G9a. Also: nearly all actives have a fitted effect of over 75% in size. The note with it: G9a H3K9 monomethylation, AlphaScreen, 2 h; series mostly up to 59 µM; activity, negative = inhibition: at the top concentration. The text has this: Methylated lysines, on the N-terminal tails of histone proteins serve as epigenetic markers to recruit factors that can then modify local chromatin structure to lead to functional consequences. G9a and other members of the SUV39 family of the SET domain-containing superfamily of histone lysine methyltransferases (HMT) have been identified to specifically methylate Lys9 of histone H3 (H3K9). G9a catalyzes the mono- and di-methylation of H3K9 in mammalian euchromatic regions, where the resulting H3K9me2 is indicative of transcriptional repression. […] The inhibition of G9a will result in transcriptional activation and work synergistically with DNA methyltransferase and histone deacetylase inhibitors, to kill cancer cells. This qHTS assay for identification of G9a inhibitors is a chemiluminescence based AlphaScreen (PerkinElmer). Methylation of biotinylated-histone peptide is measured through specific antibody-based detection, in conjunction with streptavidin-coated donor and anti-IgG antibody-coated acceptor beads. The method is particularly well suited for detection of inhibitors acting by the desired histone peptide competitive mechanism and is applicable to testing other HMTs. Although AlphaScreen has significant advantages with its utility in a variety of epigenetic target assays, the primary screening data provided in this deposition should be used with caution due to the prevalence of screening artifacts. An AlphaScreen counterscreen is highly recommended to be run against any putative actives to eliminate non specific artifacts. Alternatively, one can use other AlphaScreen assays in PubChem to filter out promiscuous hits. Quinn et al. A chemiluminescence-based method for identification of histone lysine methyltransferase inhibitors. Mol Biosyst 6(5): 782-8. 2010. PMID: 20567762 [2] Baell,Holloway. New substructure filters for removal of pan assay interference compounds (PAINS) from screening libraries and for their exclusion in bioassays. J Med Chem. 53(7):2719-40. 2010. PMID: 20131845 NIH Molecular Libraries Probe Production Network [MLPCN] NIH Chemical Genomics Center [NCGC] Structural Genomics Consortium (SGC) NIH Grant: 5U54 MH084681-02
To each well of a 1,536w plate, 2ul of HMT enzyme (final 20nM) were added, using a nanoliter dispenser. The G9a- and GLP-inhibitor BIX-01294 (CID: 25150857) are used as an intraplate control, with a 16-point titration in duplicate. A Kalypsys pin-tool transferred 23nl of library compound solution in DMSO to each well. Following a 15 min incubation of enzyme with compounds at room temperature, 1ul mixture of b-H3K9 peptide substrate (final 500nM) and SAM cofactor (final 20uM) were added. Reactions were allowed to proceed at room temperature for 2 hours. Methylated b-H3K9 peptide product was detected with 0.5 ug/mL rabbit polyclonal anti-monomethyl histone H3K9 antibody (Abcam Inc., Cambridge, MA) and 20 ug/mL each streptavidin-coated donor and anti-rabbit IgG acceptor AlphaScreen beads. Antibody and beads were added in a 1ul dispense, for a final volume of 4ul, and plates were incubated, protected from the light, for 10 min at room temperature. Microplates were then read on an EnVision multilabel plate reader using the 1,536 plate HTS AlphaScreen aperture (excitation time 80 ms, measurement time 240 ms).
On the technique in general: In qHTS, concentration-response curves come from the screen itself.
In the case of `Cc1csc(NC(=O)NC2(C(F)(F)F)Oc3ccccc3O2)n1`, the Potency is 2 µM (active).

Consider `COc1ccc(Cl)cc1NC(=O)CN(C)C(=O)c1ccc2n[nH]nc2c1`, for which the “activity, negative = inhibition” value is 15.9% [at 12.7 µM].

As for `O=C1CN(C(=O)Nc2ccccc2C(F)(F)F)C(c2ccccc2)c2c(sc3c2CCCC3)N1` (configuration not stated), the “activity, negative = inhibition” value was -25.3%.

With `CCn1c(C(=O)Nc2cc(Cl)ccc2C)cc2sc(Cl)cc21`, the “activity, negative = inhibition” value is 5.25%.

For `CCNC(=S)Nc1cccc(Cl)c1C`, the “activity, negative = inhibition” value is 19.4%.

For the molecule `COc1cccc(CNCc2c(C(=O)O)n(Cc3ccc(C)cc3)c3cc(C)ccc23)c1OC`, the “activity, negative = inhibition” value was -34.2%.

On to `COc1cccc(/C=C2\SC(=N)N(c3ccc(F)cc3)C2=O)c1`, for which the “activity, negative = inhibition” value was 10.2%.

Consider `CCn1c(C(C)NC(=O)c2ccc(C)cc2)n[nH]c1=S` (configuration not stated), for which the Potency is 39.8 µM (active).

As to `CC(O)CNCCOc1cccc(Oc2ccccc2)c1` (configuration not stated), the Potency is 31.6 µM (active).

With `CC1CCCCN1S(=O)(=O)c1ccc(F)c(C(=O)Nc2ccccc2C(F)(F)F)c1` (configuration not stated), the “activity, negative = inhibition” value was 11.3%.

With `COc1ccc(-c2ccc3nnc(SCC(=O)Nc4ccc(NC(C)=O)cc4)n3n2)cc1`, the “activity, negative = inhibition” value is 3.85%.

`Cc1ccc(-c2cc(-c3coc4ccccc4c3=O)c3c(n2)-c2cc(Cl)ccc2OC3)cc1`: the “activity, negative = inhibition” value is -32.2%.

Take `CCCCn1nc(C(=O)Nc2cccc(C(=O)NC3CC3)c2)c2ccccc2c1=O`: the activity, negative = inhibition was 5.39% [at 2.33 µM].

For the molecule `CC(C)(C)OC(=O)N1CCC(c2c(C(=O)N3CCc4ccccc4C3)cnn2-c2ccc(F)cc2)CC1`, the “activity, negative = inhibition” value was -8.88%.

As for `CCOC(=O)C1CCN(C(=O)/C=C/c2cc(OC)c(OC)c(OC)c2)CC1`, the “activity, negative = inhibition” value is 15.1%.

Consider `CCc1nc(Nc2ccc3nccnc3c2)c2oc3ccccc3c2n1`, for which the “activity, negative = inhibition” value was -36.3%.

For `COc1ccc(CC(=O)NC2CCSc3ccccc32)cc1OC` (configuration not stated), the “activity, negative = inhibition” value is -4.72% [at 102 µM].

For the molecule `Cc1ccc(CNC(=O)C2(C(F)(F)F)C/C(=C\Cc3ccccc3)CCCO2)o1` (configuration not stated), the Potency was 28.2 µM (active).

Regarding `CCOC(=O)c1c(S(=O)(=O)N2CCC(C(=O)NCc3ccccc3OC)CC2)c(C)n(C)c1C`, the “activity, negative = inhibition” value is -3.21%.

For the molecule `CCC(NC(=O)c1cc(COc2ccc(F)c(F)c2)on1)c1ccncc1` (configuration not stated), the activity, negative = inhibition was 13.4% [at 12.7 µM].

As to `CCc1cc2c(cc3c(=O)n(CC(=O)N4CCN(c5cc(Cl)ccc5C)CC4)nc(CC)n32)s1`, the “activity, negative = inhibition” value was -1.08%.

On to `CN(C)[C@@H]1C(=O)C(C(N)=O)=C(O)[C@@]2(O)C(=O)C3=C(O)c4c(O)ccc(Cl)c4[C@@H](O)[C@H]3C[C@@H]12`, for which the Potency was 7.94 µM (active).

Turning to `Cc1cc(C(=O)OC(C)C(=O)Nc2cccc(S(=O)(=O)N3CCOCC3)c2)c(C)o1` (configuration not stated), the “activity, negative = inhibition” value is -16.9% [at 102 µM].

Regarding `Nn1c(SCC(=O)NC2CCCC2)nnc1-c1ccccc1F`, the Potency is 50.1 µM (active).

Turning to `Cc1ccc(NC(=O)CSc2nnc(-c3cnccn3)n2Cc2ccco2)cc1C`, the activity, negative = inhibition is 7.37% [at 12.7 µM].

As to `CC(=O)Nc1ccc(NC(=O)CSc2nnnn2C2CCCCC2)cc1`, the “activity, negative = inhibition” value is -23.7% [at 102 µM].

With `COc1ccc(CCNC(=O)c2cc(=O)c3c(C)cc(C)cc3o2)cc1OC`, the “activity, negative = inhibition” value was -8.8%.

With `CCCCn1c(=S)[nH]c2ccccc2c1=O`, the “activity, negative = inhibition” value was 25.5%.

Turning to `CCOC(=O)c1c(NC(=O)CSc2cn(CC)c3ccccc23)sc2c1CCC2`, the Potency is 56.2 µM (active).

On to `Cc1csc(SCC(=O)N(c2ccccc2)C(C)C)n1`, for which the activity, negative = inhibition is -6.13% [at 102 µM].

Turning to `COc1ccc(CCn2c(-c3ccco3)nc3nc4ccccc4nc32)cc1OC`, the “activity, negative = inhibition” value is -36.8% [at 12.7 µM].

For the molecule `COc1ccc(-c2[nH]ncc2CN(Cc2nccn2C)C(C)C)cc1F`, the “activity, negative = inhibition” value was -38.6% [at 102 µM].

For `COc1ccc(-n2cc(-c3ccccc3)c3c(=S)nc[nH]c32)cc1`, the activity, negative = inhibition was 20.3% [at 102 µM].

For the molecule `COc1ccc(OCc2n[nH]c(=S)n2N)cc1`, the Potency is 1.78 µM (active).

Consider `CCc1nnc(NC(=O)c2c(O)c3c([nH]c2=O)CCCC3)s1`, for which the “activity, negative = inhibition” value was 27.8%.

Consider `CC(=O)N/N=C/c1cc2c(cc1[N+](=O)[O-])OCO2`, for which the “activity, negative = inhibition” value is 1.79% [at 102 µM].

For `CCCCOc1ccc(CSC(=N)N)cc1[N+](=O)[O-]`, the “activity, negative = inhibition” value is 7.15% [at 12.7 µM].

Turning to `O=C(CNc1cccc(S(=O)(=O)N2CCCCC2)c1)Nc1ccccc1F`, the “activity, negative = inhibition” value is 14.7% [at 12.7 µM].

Consider `COc1ccc2c(c1)[C@H]1[C@H](CO2)[C@H](c2ccccc2)[C@]2(C)C(=O)Nc3cc(F)c(F)cc3C(=O)N12`, for which the “activity, negative = inhibition” value was 5.78% [at 2.33 µM].

Regarding `O=C(NCCN1CCOCC1)c1cccc(S(=O)(=O)Nc2ccc(F)cc2)c1`, the activity, negative = inhibition was 8.8% [at 12.7 µM].

On to `COc1ccc(CCc2nc(-c3cccs3)no2)cc1`, for which the “activity, negative = inhibition” value is 181% [at 102 µM].

For `Cc1ccccc1-c1n[nH]c(=S)n1C`, the Potency was 10 µM (active).

For the molecule `CCOC(=O)c1ccccc1NC(=O)CSc1nc2ccccc2c(=O)[nH]1`, the “activity, negative = inhibition” value was 0.864% [at 102 µM].

On to `Cn1c(=O)n(C)c2cc(/C=N/NC(=O)c3cccc(Br)c3)ccc21`, for which the “activity, negative = inhibition” value was 20.1%.

Consider `OCCCNC(c1ccccc1)c1ccc(O)cc1` (configuration not stated), for which the Potency is 11.2 µM (active).

As to `Cc1cc(/C=C2/SC(=O)N(CC(=O)N3CCCC3)C2=O)ccc1N1CCOCC1`, the activity, negative = inhibition is -34.9% [at 102 µM].

`COc1ccc(S(=O)(=O)NCc2cccn2Cc2cccc(C)c2)cc1`: the “activity, negative = inhibition” value is 31.3%.

The values above are taken from PubChem BioAssay AID504332 (National Center for Advancing Translational Sciences (NCATS), 2011).
